Screen size: about 190,000 compounds; about 1,300 (0.68%) were called active. No stated cut-off is given here; in the data, active means inhibition above about 50%; inactive means the rest. Shown is part of a subset that was picked to be rich in actives.

The target in this assay is Mannose-6-phosphate isomerase (Homo sapiens) (UniProt P34949). The assay is described as follows: human PMI inhibitors, high substrate, primary screen, biochemical, fluorescence intensity, high mannose 6-phosphate (AID 1220). Conditions: recombinant PMI enzyme, coupled fluorescence intensity; at 20 µM; hits give high values.
Chain of Mannose-6-phosphate isomerase (Homo sapiens) (P34949 whole entry, looked up): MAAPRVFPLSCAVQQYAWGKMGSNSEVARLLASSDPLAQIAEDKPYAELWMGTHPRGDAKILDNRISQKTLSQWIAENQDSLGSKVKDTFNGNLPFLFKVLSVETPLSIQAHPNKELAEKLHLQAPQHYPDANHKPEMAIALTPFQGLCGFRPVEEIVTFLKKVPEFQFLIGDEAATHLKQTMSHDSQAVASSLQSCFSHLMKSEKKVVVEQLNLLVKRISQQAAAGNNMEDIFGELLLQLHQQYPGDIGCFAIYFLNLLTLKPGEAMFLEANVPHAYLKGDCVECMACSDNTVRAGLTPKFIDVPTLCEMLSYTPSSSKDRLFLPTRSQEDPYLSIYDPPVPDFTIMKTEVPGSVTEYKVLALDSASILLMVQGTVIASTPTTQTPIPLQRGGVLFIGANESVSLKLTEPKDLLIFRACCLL
With `Cc1ccccc1CSCC(=O)c1c(N)n(C)c(=O)n(C)c1=O`, the inhibition is 6.8% (inactive).

`Cc1ccc(N2C(=S)SC3CS(=O)(=O)CC32)cc1` (stereo not drawn): the inhibition is -0.7% (inactive).

With `Cc1ccc(NC(=O)CCC(=O)N/N=C/c2cccs2)cc1`, the inhibition is -0.5% (inactive).

For `COc1ccc(-n2c(SCC(=O)Nc3nccs3)nc3c(c2=O)SCC3)cc1`, the inhibition was 11.9% (inactive).

Take `S=C(Nc1ccc(Cl)cc1)Nc1cccc2cnccc12`: the inhibition was 12.2% (inactive).

For the compound `O=C(CN1C(=O)NC2(CCCCCC2)C1=O)NC1CCCCCCC1`, the inhibition was -3.9% (inactive).

For the compound `COc1ccc(C(=O)N/N=C/c2c(CO)cnc(C)c2O)cc1`, the inhibition is -36.3% (inactive).

As to `CC(=O)N1CCC2(CC1)CC(=O)c1cc(OCC(=O)N3CCOCC3)ccc1O2`, the inhibition is -1.2% (inactive).

Turning to `Oc1ccccc1NCC(O)Cn1ccc2ccccc21` (stereo not drawn), the inhibition is 55.3% (active).

Take `Cc1cc(C)n(/N=C\c2c(O)ccc3ccccc23)c(=O)c1C(N)=O`: the inhibition is 22.5% (inactive).

Take `Cc1ccc(Nc2nc(-c3c(C)nc4ccccn34)cs2)cc1`: the inhibition was 57.1% (active).

As to `COC(=O)c1cccc([N+](=O)[O-])c1CN1CCCC(C(N)=O)C1` (stereo not drawn), the inhibition was -6.5% (inactive).

As for `Cc1cc(N2CCCCC2)ccc1[N+](=O)[O-]`, the inhibition is 44.8% (inactive).

As to `Cn1cc(C(CC(=O)O)C(=O)O)c2ccccc21` (stereo not drawn), the inhibition was 4.1% (inactive).

Regarding `NC(=O)Nn1c(CCC(=O)O)ccc1-c1ccc(Br)cc1`, the inhibition is -6.3% (inactive).

As for `CN(C)c1cccc(C(=O)NC2CCCCCC2)c1`, the inhibition is 5.6% (inactive).

As to `CCCCn1nnnc1SCC(=O)c1ccc(C)c(C)c1`, the inhibition is 7.7% (inactive).

As for `Cn1c(CN2CCCC2)nc2cc(NC(=O)c3cccs3)ccc21`, the inhibition is -21.8% (inactive).

Regarding `COc1cc(C2C3C(=O)N(Cc4ccccc4)C(=O)C3ON2c2ccccc2)cc(OC)c1OC` (stereo not drawn), the inhibition was 7.3% (inactive).

Take `Nc1cc(-c2cccc(Br)c2)nn1Cc1ccccc1`: the inhibition was 11.2% (inactive).

As for `Cc1cc(CNC(=O)COc2ccccc2F)c2ccccc2n1`, the inhibition was -0.4% (inactive).

Turning to `Oc1ccc2ccccc2c1CN1CCN(c2ccccc2F)CC1`, the inhibition was 29.8% (inactive).

Regarding `OC(COCc1ccc(Cl)cc1)CN1CCN(CC(O)COCc2ccc(Cl)cc2)CC1` (stereo not drawn), the inhibition was -11.7% (inactive).

On to `COc1cc(C=Nc2cccc(C)c2)c(O)c([N+](=O)[O-])c1`, for which the inhibition is 34% (inactive).

Regarding `CC(C)C(c1nnnn1C1CCCCC1)N1CCCc2ccccc21` (stereo not drawn), the inhibition was 8.3% (inactive).

For the compound `CC(=O)N1C(c2ccccc2)CC(=O)OC1c1ccc2c(c1)OCO2` (stereo not drawn), the inhibition is 9.9% (inactive).

With `Cc1c(O)c(CN2CCCCC2)cc2c1oc(=O)c1ccccc12`, the inhibition was 1.8% (inactive).

Regarding `Oc1c(Br)cc(Cl)cc1C=Nc1ccc(N2CCOCC2)cc1`, the inhibition is 51.8% (active).

With `CCOC(=O)C1(Cc2ccccc2C)CCCN(Cc2cc(OC)c(O)c(OC)c2)C1` (stereo not drawn), the inhibition is 65.5% (active).

As to `Cc1c(NC(=O)CN2CCN(c3ccccc3)CC2)c(=O)n(-c2ccccc2)n1C`, the inhibition is -8.2% (inactive).

Regarding `COc1ccccc1CC(=O)Nc1ccc(O)cc1C(=O)O`, the inhibition is 2.5% (inactive).

`COC(=O)C(N)Cc1ccc(O)cc1` (stereo not drawn): the inhibition was -2.8% (inactive).

As to `Cc1nc(N2CCCC2)c2ccsc2n1`, the inhibition was -2.9% (inactive).

Turning to `Cc1ccc(/C=C/C(=O)OCC(=O)N2CC(=O)Nc3ccccc32)o1`, the inhibition was 55.2% (active).

As for `COc1cc(OC)c(C2C(C#N)=C(N)Oc3cc(C)n(CCCN4CCOCC4)c(=O)c32)cc1OC` (stereo not drawn), the inhibition is 61.6% (active).

Regarding `CN(/N=C/c1ccc([N+](=O)[O-])o1)c1ccccc1`, the inhibition is -3.1% (inactive).

As for `N#Cc1ccccc1S(=O)(=O)N1CCN(CC(O)c2ccccc2)CC1` (stereo not drawn), the inhibition is -12.7% (inactive).

On to `CC(=O)Nc1cc(N=Cc2ccc(O)cc2O)c(Cl)cc1Cl`, for which the inhibition was 44.8% (inactive).

Take `O=[N+]([O-])c1ccc(N2CCCC2)cc1N1CCCC1`: the inhibition is 50.2% (active).

For `O=C(O)C1CCCCC1C(=O)Nc1ccccc1Cl` (stereo not drawn), the inhibition is -0.8% (inactive).

For `O=C(CCN1C(=O)/C(=C/C=C/c2ccccc2)SC1=S)Nc1cccnc1`, the inhibition was 1.5% (inactive).

Consider `COc1ccc([N+](=O)[O-])cc1NC(=O)Nc1cccc(Cl)c1`, for which the inhibition is -1.5% (inactive).

Consider `CC(=O)c1ccccc1OC(=O)CCN1C(=O)C2C3C=CC(C4CC34)C2C1=O` (stereo not drawn), for which the inhibition was 59.3% (active).

For the compound `O=C(N/N=C\c1ccc([N+](=O)[O-])o1)C1COc2ccccc2O1` (stereo not drawn), the inhibition is 21.3% (inactive).

On to `CCCCOC(=O)c1ccc(S(N)(=O)=O)o1`, for which the inhibition is -1.2% (inactive).

Turning to `COc1ccc2c(c1)-c1nc(NC(=O)c3ccco3)sc1CC2`, the inhibition is 32.9% (inactive).

Turning to `O=C(COC(=O)c1ccncc1)Nc1cc(Cl)c(Cl)cc1Cl`, the inhibition is 3.3% (inactive).

As for `COc1ccccc1NC(=O)c1sc2nc(-c3ccco3)ccc2c1N`, the inhibition was 11.5% (inactive).

For the compound `COc1ccc(/C(=C\Nc2ccc(C)c(C)c2)C(C)=O)cc1OC`, the inhibition was 56.5% (active).

As for `O=c1cc(CCl)nc2sc3ccccc3n12`, the inhibition was -13.1% (inactive).

As to `CC1=CC(C)(C)Nc2ccc(OS(=O)(=O)c3ccc(C)cc3)cc21`, the inhibition is 51.5% (active).

With `Cc1occc1C(=O)N/N=C/c1cnn(C)c1C`, the inhibition is 64% (active).

As for `CN1CCN(C2=CC3=CC(=C(C#N)C#N)CCC3CC2)CC1` (stereo not drawn), the inhibition is 61.8% (active).

On to `CCOC(=O)/C(C#N)=C/c1ccc(SC)cc1`, for which the inhibition is -6.5% (inactive).

For `Cc1ccc2cc(C#N)c(N3CCCC3)nc2c1C`, the inhibition was -56.8% (inactive).

Take `COc1ccc(C=Nc2cccc3ncccc23)cc1`: the inhibition was 63.3% (active).

With `Cc1ccc(N2C(N)=C(C#N)C(c3cccnc3)C3=C2CCCC3=O)cc1` (stereo not drawn), the inhibition is 47.7% (inactive).

Regarding `CCCC(=O)Nc1cc(OC)c(NC(=O)NC2CCCCC2)cc1OC`, the inhibition was 51.8% (active).

For the compound `CC1(C)CC(=O)C2=C(C1)NC(=O)NC2c1ccccc1` (stereo not drawn), the inhibition is -2.6% (inactive).

In the case of `CCCc1c(C)c2c(C)[nH]nc2oc1=O`, the inhibition is 1.7% (inactive).

For the compound `S=C(NCCc1ccccc1)Nc1ccc(Nc2ccccc2)cc1`, the inhibition is 0% (inactive).

For `Fc1ccc(NCc2cccnc2)cc1`, the inhibition is -2% (inactive).

`O=C(N/N=C/c1cc([N+](=O)[O-])ccc1O)c1ccc2c(c1)OCCO2`: the inhibition was -16.7% (inactive).

For `O=C1CN(C(=O)COC(=O)c2cccc(OCc3ccccc3)c2)c2ccccc2N1`, the inhibition was 20.2% (inactive).

As for `CCOC(=O)N1CCC(N(CCN(C)C)C(=S)Nc2cccc(Cl)c2)CC1`, the inhibition was 10.6% (inactive).

Regarding `CN1CCC(N2CCCC(C(=O)O)C2)CC1` (stereo not drawn), the inhibition is -1.5% (inactive).

Regarding `CC1=CC(=O)C=C(C)C1=NOC(=O)c1cccc([N+](=O)[O-])c1`, the inhibition was -3% (inactive).

As for `Cc1cc(S(=O)(=O)n2cnc3ccccc32)c(C)cc1Cl`, the inhibition was -20.1% (inactive).

As for `CCOc1ccc(NC(=O)NC2CCOC(C)(C)C2)cc1` (stereo not drawn), the inhibition is 11.5% (inactive).

For `COC(=O)C1=C(C)NC(C)=C([N+](=O)[O-])C1c1ccccc1C(F)(F)F` (stereo not drawn), the inhibition is -0.9% (inactive).

Consider `O=S(=O)(NCCNc1ncc(C(F)(F)F)cc1Cl)C(F)(F)F`, for which the inhibition was 6.3% (inactive).

Consider `O=[N+]([O-])c1ccc(O)c(C=Nc2ccc3nc(-c4ccccc4)[nH]c3c2)c1`, for which the inhibition is 8.2% (inactive).

Regarding `Cn1cc(C=O)c2ccccc21`, the inhibition was 8.2% (inactive).

As usually defined, the inhibition is the relative decrease from the control value, in per cent.
